{"source": "PubChem BioAssay (NCI)", "key": {"[1]": {"assay": "NCI Yeast Anticancer Drug Screen. Data for the rad52 strain (AID 147);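 note: 0% = growth of vehicle-treated control cultures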", "settings": "S. cerevisiae rad52 mutant growth inhibition, active compounds read high", "in_short": "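Growth of repair-deficient yeast cells was compared between compound-treated and vehicle-treated cultures to give percent inhibition.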"}, "[2]": {"assay": "NCI Yeast Anticancer Drug Screen. Data for the wt1 strain (AID 149);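 note: 0% = growth of vehicle-treated wt1 cultures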", "settings": "S. cerevisiae wt1 strain (SPY 50644) growth inhibition, active compounds read high", "in_short": "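wt1 yeast, compound-treated; % growth inhibition vs vehicle control.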"}, "[3]": {"assay": "NCI Yeast Anticancer Drug Screen. Data for the rad50EPP+ strain (AID 151);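 note: 0% = growth of vehicle-treated control cultures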", "settings": "S. cerevisiae rad50 mutant strain, active compounds read high", "in_short": "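Measured: growth inhibition of rad50EPP+ yeast. Reference: vehicle-treated controls. Screen uses strains with defined genetic alterations in DNA damage repair or cell cycle control.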"}, "[4]": {"assay": "NCI Yeast Anticancer Drug Screen. Data for the mgt1 strain (AID 153)", "settings": "S. cerevisiae mgt1 mutant growth inhibition, active compounds read high", "in_short": "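Compounds were applied to mgt1 mutant yeast, and growth was then compared against vehicle-treated control cultures to give percent inhibition.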"}, "[5]": {"assay": "NCI Yeast Anticancer Drug Screen. Data for the rad50 strain (AID 155);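 note: 0% = growth of vehicle-only cultures of the same strain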", "settings": "S. cerevisiae rad50 strain growth inhibition, active compounds read high", "in_short": "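Genetically altered yeast (DNA repair pathway); compound treatment; growth inhibition vs vehicle ctrl.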"}, "[6]": {"assay": "NCI Yeast Anticancer Drug Screen. Data for the mec2-1 strain (AID 157)", "settings": "S. cerevisiae mec2-1 strain, active compounds read high", "in_short": "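Compounds were applied to mec2-1 yeast cells. Their growth was then compared with that of vehicle-treated cultures to give growth inhibition.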"}, "[7]": {"assay": "NCI Yeast Anticancer Drug Screen. Data for the rad14 strain (AID 159);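 note: 0% = growth of vehicle-treated control cultures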", "settings": "S. cerevisiae rad14 strain growth inhibition, active compounds read high", "in_short": "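Test compounds were applied to a repair-deficient yeast strain. Its growth was then compared with that of cultures given vehicle alone, and inhibition was expressed relative to those controls.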"}, "[8]": {"assay": "NCI Yeast Anticancer Drug Screen. Data for the sgs1 mgt1 strain (AID 161);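 note: 0% = growth of cultures given vehicle only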", "settings": "S. cerevisiae sgs1 mgt1 strain, active compounds read high", "in_short": "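Growth of a repair-deficient yeast mutant was monitored after compound treatment and expressed as inhibition relative to vehicle-treated cultures.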"}, "[9]": {"assay": "NCI Yeast Anticancer Drug Screen. Data for the cln2 rad14 strain (AID 165);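 note: 0% = growth equal to vehicle treated cultures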", "settings": "S. cerevisiae cln2 rad14 strain, active compounds read high", "in_short": "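Strain: cln2 rad14 yeast, altered in cell cycle control and DNA damage repair. Read-out: growth inhibition vs vehicle.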"}, "[10]": {"assay": "NCI Yeast Anticancer Drug Screen. Data for the bub3 strain (AID 167)", "settings": "S. cerevisiae bub3 mutant strain, active compounds read high", "in_short": "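Yeast carrying a defined mutation is treated with each compound, and growth is compared with that of vehicle-exposed cells to give inhibition.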"}, "[11]": {"assay": "NCI Yeast Anticancer Drug Screen. Data for the wt2 strain (AID 169);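 note: 0% = growth of vehicle-treated yeast cultures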", "settings": "S. cerevisiae wt2 strain growth inhibition, active compounds read high", "in_short": "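Growth of compound-treated yeast is measured and expressed as inhibition relative to vehicle-only controls.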"}, "[12]": {"assay": "NCI Yeast Anticancer Drug Screen. Data for the mlh1 strain (AID 171);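 note: 0% = growth of vehicle-treated control cultures of the same strain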", "settings": "S. cerevisiae mlh1 strain growth inhibition, active compounds read high", "in_short": "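Test agents were incubated with yeast bearing a defined DNA damage repair or cell cycle control alteration; values are growth inhibition normalised to vehicle-treated cultures.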"}, "[13]": {"assay": "NCI Yeast Anticancer Drug Screen. Data for the sgs1 strain (AID 173);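 note: 0% = growth of vehicle-only control cultures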", "settings": "S. cerevisiae sgs1 mutant, active compounds read high", "in_short": "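Strain with an altered DNA repair or cell cycle pathway exposed to compound. Growth then measured. Value = inhibition versus vehicle control.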"}, "[14]": {"assay": "NCI Yeast Anticancer Drug Screen. Data for the mlh1 rad18 strain (AID 175)", "settings": "S. cerevisiae mlh1 rad18 strain growth inhibition, active compounds read high", "in_short": "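A repair-deficient yeast strain is exposed to test compound, and growth is scored relative to vehicle-treated controls.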"}, "[15]": {"assay": "NCI Yeast Anticancer Drug Screen. Data for the rad18 strain (AID 177)", "settings": "S. cerevisiae rad18 mutant growth inhibition, active compounds read high", "in_short": "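DNA-repair-defective yeast; compound treatment; growth inhibition scored against vehicle.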"}, "[16]": {"settings": "at 5.0 µM (retest, dose inferred, filed as 0.5)"}, "[17]": {"settings": "at 50.0 µM (retest, dose inferred, filed as 5.0)"}}, "note": "About 79,000 compounds went through this panel and 15% of them were active in at least one assay; those are over-represented in the sample as a whole. Values without a mark were called inactive. Active and inactive are the calls of the source. Cut-off read from the data, not from the text of the source: active = growth inhibition above about 70%; inactive = the rest."}
{"molecule": "CC(=O)Nc1ccc(SC(C)=O)cc1", "values": [{"measurement": "growth inhibition", "setting": "[1]; at 1.2 µM", "value": 0, "unit": "%"}, {"measurement": "growth inhibition", "setting": "[1]; at 3.7 µM", "value": -21, "unit": "%"}, {"measurement": "growth inhibition", "setting": "[1]; at 11.0 µM", "value": -2, "unit": "%"}, {"measurement": "growth inhibition", "setting": "[1]; at 33.0 µM", "value": 58, "unit": "%"}, {"measurement": "growth inhibition", "setting": "[1]; at 100.0 µM", "value": "86% (active)"}, {"measurement": "growth inhibition", "setting": "[2]; at 1.2 µM", "value": -36, "unit": "%"}, {"measurement": "growth inhibition", "setting": "[2]; at 3.7 µM", "value": -30, "unit": "%"}, {"measurement": "growth inhibition", "setting": "[2]; at 11.0 µM", "value": -18, "unit": "%"}, {"measurement": "growth inhibition", "setting": "[2]; at 33.0 µM", "value": 43, "unit": "%"}, {"measurement": "growth inhibition", "setting": "[2]; at 100.0 µM", "value": "85% (active)"}, {"measurement": "growth inhibition", "setting": "[3]; at 1.2 µM", "value": -29, "unit": "%"}, {"measurement": "growth inhibition", "setting": "[3]; at 3.7 µM", "value": -22, "unit": "%"}, {"measurement": "growth inhibition", "setting": "[3]; at 11.0 µM", "value": -6, "unit": "%"}, {"measurement": "growth inhibition", "setting": "[3]; at 33.0 µM", "value": -1, "unit": "%"}, {"measurement": "growth inhibition", "setting": "[3]; at 100.0 µM", "value": 29, "unit": "%"}, {"measurement": "growth inhibition", "setting": "[4]; at 1.2 µM", "value": -55, "unit": "%"}, {"measurement": "growth inhibition", "setting": "[4]; at 3.7 µM", "value": -45, "unit": "%"}, {"measurement": "growth inhibition", "setting": "[4]; at 11.0 µM", "value": -32, "unit": "%"}, {"measurement": "growth inhibition", "setting": "[4]; at 33.0 µM", "value": 44, "unit": "%"}, {"measurement": "growth inhibition", "setting": "[4]; at 100.0 µM", "value": "86% (active)"}, {"measurement": "growth inhibition", "setting": "[5]; at 1.2 µM", "value": -29, "unit": "%"}, {"measurement": "growth inhibition", "setting": "[5]; at 3.7 µM", "value": -4, "unit": "%"}, {"measurement": "growth inhibition", "setting": "[5]; [16]", "value": "80% (active)"}, {"measurement": "growth inhibition", "setting": "[5]; at 11.0 µM", "value": 7, "unit": "%"}, {"measurement": "growth inhibition", "setting": "[5]; at 33.0 µM", "value": 59, "unit": "%"}, {"measurement": "growth inhibition", "setting": "[5]; [17]", "value": "100% (active)"}, {"measurement": "growth inhibition", "setting": "[5]; at 50.0 µM", "value": "70.7% (active)"}, {"measurement": "growth inhibition", "setting": "[5]; at 100.0 µM", "value": "86% (active)"}, {"measurement": "growth inhibition", "setting": "[6]; at 1.2 µM", "value": -41, "unit": "%"}, {"measurement": "growth inhibition", "setting": "[6]; at 3.7 µM", "value": -45, "unit": "%"}, {"measurement": "growth inhibition", "setting": "[6]; [16]", "value": "72% (active)"}, {"measurement": "growth inhibition", "setting": "[6]; at 11.0 µM", "value": -9, "unit": "%"}, {"measurement": "growth inhibition", "setting": "[6]; at 33.0 µM", "value": 62, "unit": "%"}, {"measurement": "growth inhibition", "setting": "[6]; [17]", "value": "100% (active)"}, {"measurement": "growth inhibition", "setting": "[6]; at 50.0 µM", "value": 56.8, "unit": "%"}, {"measurement": "growth inhibition", "setting": "[6]; at 100.0 µM", "value": "86% (active)"}, {"measurement": "growth inhibition", "setting": "[7]; at 1.2 µM", "value": -27, "unit": "%"}, {"measurement": "growth inhibition", "setting": "[7]; at 3.7 µM", "value": -38, "unit": "%"}, {"measurement": "growth inhibition", "setting": "[7]; at 11.0 µM", "value": -5, "unit": "%"}, {"measurement": "growth inhibition", "setting": "[7]; at 33.0 µM", "value": 56, "unit": "%"}, {"measurement": "growth inhibition", "setting": "[7]; at 100.0 µM", "value": "88% (active)"}, {"measurement": "growth inhibition", "setting": "[8]; [16]", "value": -6, "unit": "%"}, {"measurement": "growth inhibition", "setting": "[8]; [17]", "value": "78% (active)"}, {"measurement": "growth inhibition", "setting": "[8]; at 50.0 µM", "value": 60.6, "unit": "%"}, {"measurement": "growth inhibition", "setting": "[9]; [16]", "value": 44, "unit": "%"}, {"measurement": "growth inhibition", "setting": "[9]; [17]", "value": "85% (active)"}, {"measurement": "growth inhibition", "setting": "[9]; at 50.0 µM", "value": 66.7, "unit": "%"}, {"measurement": "growth inhibition", "setting": "[10]; at 1.2 µM", "value": -25, "unit": "%"}, {"measurement": "growth inhibition", "setting": "[10]; at 3.7 µM", "value": -6, "unit": "%"}, {"measurement": "growth inhibition", "setting": "[10]; [16]", "value": 18, "unit": "%"}, {"measurement": "growth inhibition", "setting": "[10]; at 11.0 µM", "value": 0, "unit": "%"}, {"measurement": "growth inhibition", "setting": "[10]; at 33.0 µM", "value": 63, "unit": "%"}, {"measurement": "growth inhibition", "setting": "[10]; [17]", "value": "77% (active)"}, {"measurement": "growth inhibition", "setting": "[10]; at 50.0 µM", "value": 55.6, "unit": "%"}, {"measurement": "growth inhibition", "setting": "[10]; at 100.0 µM", "value": "87% (active)"}, {"measurement": "growth inhibition", "setting": "[11]; at 1.2 µM", "value": -22, "unit": "%"}, {"measurement": "growth inhibition", "setting": "[11]; at 3.7 µM", "value": -23, "unit": "%"}, {"measurement": "growth inhibition", "setting": "[11]; at 11.0 µM", "value": -10, "unit": "%"}, {"measurement": "growth inhibition", "setting": "[11]; at 33.0 µM", "value": 54, "unit": "%"}, {"measurement": "growth inhibition", "setting": "[11]; at 100.0 µM", "value": "88% (active)"}, {"measurement": "growth inhibition", "setting": "[12]; at 1.2 µM", "value": -25, "unit": "%"}, {"measurement": "growth inhibition", "setting": "[12]; at 3.7 µM", "value": -26, "unit": "%"}, {"measurement": "growth inhibition", "setting": "[12]; at 11.0 µM", "value": 6, "unit": "%"}, {"measurement": "growth inhibition", "setting": "[12]; at 33.0 µM", "value": 54, "unit": "%"}, {"measurement": "growth inhibition", "setting": "[12]; at 100.0 µM", "value": "86% (active)"}, {"measurement": "growth inhibition", "setting": "[13]; at 1.2 µM", "value": -30, "unit": "%"}, {"measurement": "growth inhibition", "setting": "[13]; at 3.7 µM", "value": -9, "unit": "%"}, {"measurement": "growth inhibition", "setting": "[13]; at 11.0 µM", "value": 10, "unit": "%"}, {"measurement": "growth inhibition", "setting": "[13]; at 33.0 µM", "value": 65, "unit": "%"}, {"measurement": "growth inhibition", "setting": "[13]; at 100.0 µM", "value": "88% (active)"}, {"measurement": "growth inhibition", "setting": "[14]; [16]", "value": 60, "unit": "%"}, {"measurement": "growth inhibition", "setting": "[14]; [17]", "value": "100% (active)"}, {"measurement": "growth inhibition", "setting": "[14]; at 50.0 µM", "value": "72.3% (active)"}, {"measurement": "growth inhibition", "setting": "[15]; at 1.2 µM", "value": -28, "unit": "%"}, {"measurement": "growth inhibition", "setting": "[15]; at 3.7 µM", "value": -10, "unit": "%"}, {"measurement": "growth inhibition", "setting": "[15]; at 11.0 µM", "value": -4, "unit": "%"}, {"measurement": "growth inhibition", "setting": "[15]; at 33.0 µM", "value": 52, "unit": "%"}, {"measurement": "growth inhibition", "setting": "[15]; at 100.0 µM", "value": "84% (active)"}]}
